# Source: PubChem BioAssay (NCATS)
# Results filed as inconclusive are left out. The source made the active and inactive calls. Calls follow the shape of the dose curve; as a rule, active = well fitted inhibition curve with a large enough effect; inconclusive = small, poorly fitted or top-dose-only effect; inactive = flat fitted curve, though single readings scatter.
# Test: P-glycoprotein substrates identified in KB-8-5-11 adenocarcinoma cell line, qHTS therapeutic library screen (AID 1346987); also: nearly all actives have a fitted effect of over 65% in size
# Details: KB-8-5-11 (P-gp overexpressing) viability, CellTiter-Glo, 72 h; series mostly up to 44.5 µM; activity change, negative = cytotoxicity: at the top concentration
# How it was run: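 Luminescence from CellTiter-Glo, read 5 min after addition, quantified survival of KB-8-5-11 (P-gp-overexpressing) cells exposed to compounds for 72 h. AC50 was derived from concentration-response curves.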
# % is scaled to controls: 0 for no effect and ±100 for the full control effect.
SMILES,"activity change, negative = cytotoxicity",outcome
CCCN1CCC[C@@H](c2cccc(S(C)(=O)=O)c2)C1,-5.3% (inactive),
COc1cc(C)c(C(=O)NC2C(C)OC(OC3CCC(C)C4C3C=C(C)C3/C(C)=C\CC/C(C)=C/C5(C)C=C(C(=O)O)C(C)CC56OC(=O)/C(=C(\O)C34C)C6=O)C(O)C2(C)O)c(O)c1 (stereo unspecified),,inactive [at 9.29 µM]
C=CC(C)(O)CC/C=C(\C)C1CC=C(C)C(=O)O1 (stereo unspecified),5.5% (inactive),
CC1CCC2(NC1)OC1C(O)C3C4CCC5CC(O[C@@H]6O[C@H](CO)[C@@H](O)[C@H](O)[C@H]6O[C@@H]6O[C@@H](C)[C@H](O)[C@@H](O)[C@H]6O)CCC5(C)C4CCC3(C)C1C2C (stereo partly specified),2.81% [at 17.3 µM] (inactive),
COc1cc(C2OCC3(O)C(c4ccc(O[C@@H]5O[C@H](CO)[C@@H](O)[C@H](O)[C@H]5O)c(OC)c4)OCC23O)ccc1O (stereo partly specified),1.88% [at 17.3 µM] (inactive),
CC1(CO)CCCC2(C)C1C(OC(=O)c1ccccc1)CC1C(=O)OCC12O (stereo unspecified),,inactive
O=C(/C=C/c1ccc(O)c(O)c1)O[C@@H]1[C@@H](O)[C@H](OC2CCCCC2O)O[C@H](CO)[C@H]1O (stereo partly specified),,inactive [at 17.3 µM]
O=C1C(Cl)=C(N2CCOCC2)C(=O)N1c1ccc(Cl)c(Cl)c1,9.77% [at 17.3 µM] (inactive),
COCC1OC(OC(C)(C)C2CCC3(C)C=C(C4CCC5C4(C)CC(O)C4OC(C(C)(C)O)CCC45C)CCC3O2)C(NC(C)=O)C(O)C1O (stereo unspecified),3.69% [at 17.3 µM] (inactive),
CC1=C[C@H]2[C@@H](CC1=O)[C@H](C)C[C@H](O)[C@H]2C(C)C,-19.5% (inactive),
C=C(C)C1Cc2c(ccc3c2OCC(c2ccc(O)cc2O)C3)O1 (stereo unspecified),-24.8% (inactive),
OC[C@H]1O[C@@H](OCc2ccccc2)[C@H](O)[C@@H](O)[C@@H]1O,,inactive
Cn1c2ccc(NC(=O)c3ccccc3)cc2c(=O)n2nc(C(=O)O)cc12,,inactive [at 17.3 µM]
CC1(C)CC[C@]2(C(=O)O)CC[C@]3(C)C(=CCC4[C@@]5(C)CC[C@H](O[C@H]6O[C@H](C(=O)O)[C@@H](O)[C@H](O[C@@H]7O[C@H](CO)[C@H](O)[C@H](O)[C@H]7O)[C@H]6O)C(C)(C)C5CC[C@]43C)[C@@H]2C1 (stereo partly specified),,inactive [at 9.29 µM]
C/C=C/C=C/C1=C2C(=O)C3(C)C4C(C(=O)CC(O)/C=C/C)=C(O1)C1(C)C2C2(C)OC1(O)C4(C)OC23O (stereo unspecified),-5.21% [at 17.3 µM] (inactive),
COC(=O)C1=CO[C@@H](O[C@@H]2O[C@H](CO[C@@H]3O[C@H](CO)[C@@H](O)[C@H](O)[C@H]3O)[C@@H](O)[C@H](O)[C@H]2O)[C@@H]2C(CO)=CC[C@H]12,9.02% [at 17.3 µM] (inactive),
